Unmarked numbers belong to inactive results. Inconclusive results are not listed. Active and inactive are the calls of the source. Unless noted, calls follow the shape of the dose curve; as a rule, active = well fitted curve in the direction sought with a large enough effect in the repeat runs; inconclusive = weak or mixed curves; inactive = no such curve, though single readings can be large; an effect the other way counts as inactive or inconclusive.

Data on 8 compounds can be found in PubChem BioAssay (Tox21).

Assay [1] is described as follows: qHTS assay to test for compound auto fluorescence at 535 nm (green) in HEK293 cells (AID 720680). Background: In qHTS, concentration-response curves come from the screen itself.
Assay [2] can be described thus: qHTS assay to test for compound auto fluorescence at 460 nm (blue) in HEK293 cell free culture (AID 720681). An outline of the steps: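 Test compounds were pinned into cell-free culture medium (DMEM with 10% FBS) and fluorescence was read directly at Ex/Em 405/460 nm. Signals were expressed as fluorescence equivalents of triamterene, with DMSO vehicle as control.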

A short description of assay [3]: qHTS assay to test for compound auto fluorescence at 535 nm (green) in HEK293 cell free culture (AID 720682). The method in brief:
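Green-label autofluorescence (485 nm excitation, 535 nm emission) measured on compound added to cell-free culture medium (DMEM, 10% FBS). Output is expressed relative to fluorescein.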

A short description of assay [4]: qHTS assay to test for compound auto fluorescence at 590 nm (red) in HEK293 cell free culture (AID 720683). An outline of the steps: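 Tox21 10K library compounds were pinned into cell-free DMEM with 10% FBS and fluorescence was read at excitation 540 nm. Activity is expressed as Rose Bengal sodium equivalency.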
Assay [5] can be described thus: qHTS assay to test for compound auto fluorescence at 590 nm (red) in HepG2 cell free culture (AID 720684). An outline of the steps:
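Ex 540 / Em 590 nm read of compound in cell-free MEM (10% FBS). Rose Bengal sodium reference.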

A short description of assay [6]: qHTS assay to test for compound auto fluorescence at 460 nm (blue) in HepG2 cell free culture (AID 720685). The method in brief: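 Cell-free plates of MEM plus 10% FBS received 23 nL compound or DMSO vehicle; blue-channel (405/460 nm) intensity scored against triamterene as reference fluorophore.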
A short description of assay [7]: qHTS assay to test for compound auto fluorescence at 535 nm (green) in HepG2 cell free culture (AID 720686).
The nature of assay [8]: qHTS assay to test for compound auto fluorescence at 460 nm (blue) in HepG2 cells (AID 720687). The method in brief: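 Cells (2,000/well in MEM with 10% FBS) attached overnight at 37 C, then were exposed to compound or DMSO for 1 hr at 37 C, 5% CO2. Fluorescence read at Ex/Em 405/460 nm, expressed as triamterene-equivalent signal.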
The target of assay [9] is Glucocorticoid receptor (Homo sapiens) (UniProt P04150). In words: qHTS assay to identify small molecule agonists of the glucocorticoid receptor (GR) signaling pathway (AID 720691; active = well fitted activation curve with a large enough effect in the signal ratio in the repeat runs, not every such curve was filed as active; the % refers to the signal ratio). An outline of the steps:
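Cells: GR-bla HeLa, endogenous GR with stably integrated GRE-beta-lactamase reporter. Treatment 18 h, 37 C, compounds delivered in DMSO. Detection via LiveBLAzer B/G FRET substrate, 2 h RT, fluorescence intensity.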

For assay [10] the target is unchanged. In words: qHTS assay to identify small molecule antagonists of the glucocorticoid receptor (GR) signaling pathway (AID 720692; active = well fitted inhibition curve with a large enough effect in the signal ratio in the repeat runs, not every such curve was filed as active; the % refers to the signal ratio). The method in brief:
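Quantitative HTS in antagonist format: HeLa cells expressing endogenous GR and a stably integrated GRE-bla reporter, stimulated with 5 nM dexamethasone (final) alongside test compounds for 18 h.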

Assay [11] is described as follows: qHTS assay to identify small molecule antagonists of the glucocorticoid receptor (GR) signaling pathway - cell viability counter screen (AID 720693). Also: nearly all actives have a fitted effect of over 55% in size.
Assay [12] is described as follows: qHTS assay to identify small molecule antagonists of the androgen receptor (AR) signaling pathway - cell viability counter screen (AID 743033; also: nearly all actives have a fitted effect of over 45% in size).
Assay [13] can be described thus: qHTS assay to identify small molecule antagonists of the androgen receptor (AR) signaling pathway using the MDA cell line - cell viability counter screen (AID 743041; also: nearly all actives have a fitted effect of over 45% in size). The method in brief: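 In this qHTS counter assay, fluorescence intensity after CellTiter-Fluor addition indicated viability of MDA-kb2 AR-luc cells given compounds and R1881 for 16 h at 37C.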
Assay [14] can be described thus: qHTS assay for identifying genotoxic compounds that show differential cytotoxicity against isogenic chicken DT40 cell lines with known DNA damage response pathways - wild type cell line (AID 743012). Also: nearly all actives have a fitted effect of over 60% in size. Also: potency is read from the fitted curve at half-maximal effect. An outline of the steps:
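Luminescent ATP viability signal (CellTiter-Glo, 30 min RT) recorded after wild type DT40 cells were incubated with compounds for 40 h at 37 C/5% CO2.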

A short description of assay [15]: qHTS assay for identifying genotoxic compounds that show differential cytotoxicity against isogenic chicken DT40 cell lines with known DNA damage response pathways - Rev3 mutant cell line (AID 743014). Also: nearly all actives have a fitted effect of over 55% in size.
Assay [16] in a line: qHTS assay for identifying genotoxic compounds that show differential cytotoxicity against isogenic chicken DT40 cell lines with known DNA damage response pathways - Rad54/Ku70 mutant cell line (AID 743015). Also: nearly all actives have a fitted effect of over 60% in size. Also: potency is read from the fitted curve at half-maximal effect.
The target of assay [17] is Androgen receptor (Homo sapiens) (UniProt P10275). In words: qHTS assay to identify small molecule agonists of the androgen receptor (AR) signaling pathway using the MDA cell line (AID 743040; also: nearly all actives have a fitted effect of over 20% in size). An outline of the steps:
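Cell-based luciferase reporter: MDA-kb2, MMTV promoter (AR + GR response elements). 16 h compound exposure at 37C; ONE-Glo, 30 min RT, luminescence.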

Assay [18] has the same target. In words: qHTS assay to identify small molecule antagonists of the androgen receptor (AR) signaling pathway using the MDA cell line (AID 743042; also: nearly all actives have a fitted effect of over 55% in size). An outline of the steps: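 MDA-kb2 cells (human breast carcinoma, stably carrying an MMTV-luciferase reporter responsive to AR and GR) were plated at 3,000 cells/well and preincubated 5 hr at 37C, then given compound plus R1881 agonist for 16 h. ONE-Glo luminescence was read.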

Assay [19] shares this target. Briefly: qHTS assay to identify small molecule antagonists of the androgen receptor (AR) signaling pathway (AID 743035; active = well fitted inhibition curve with a large enough effect in the signal ratio in the repeat runs, not every such curve was filed as active; the % refers to the signal ratio). An outline of the steps:
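Quantitative HTS of the Tox21 10K library used HEK293 AR-UAS-bla cells stimulated with R1881 alongside compound for 16 h at 37C, followed by beta-lactamase FRET detection (LiveBLAzer B/G, 2 h, RT).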

The target is the same in assay [20]. Briefly: qHTS assay to identify small molecule agonists of the androgen receptor (AR) signaling pathway (AID 743036; active = well fitted activation curve with a large enough effect in the signal ratio in the repeat runs, with a control signal flat, not every such curve was filed as active; the % refers to the signal ratio). An outline of the steps:
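AR-UAS-bla HEK293 cells, plated 4 h before dosing, were treated with compound for 16 h at 37C. beta-Lactamase reporter read after 2 h with LiveBLAzer B/G FRET substrate at room temperature.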
% is scaled to controls: 0 for no effect and ±100 for the full control effect.

Glucocorticoid receptor (Homo sapiens), sequence (P04150 whole entry, looked up): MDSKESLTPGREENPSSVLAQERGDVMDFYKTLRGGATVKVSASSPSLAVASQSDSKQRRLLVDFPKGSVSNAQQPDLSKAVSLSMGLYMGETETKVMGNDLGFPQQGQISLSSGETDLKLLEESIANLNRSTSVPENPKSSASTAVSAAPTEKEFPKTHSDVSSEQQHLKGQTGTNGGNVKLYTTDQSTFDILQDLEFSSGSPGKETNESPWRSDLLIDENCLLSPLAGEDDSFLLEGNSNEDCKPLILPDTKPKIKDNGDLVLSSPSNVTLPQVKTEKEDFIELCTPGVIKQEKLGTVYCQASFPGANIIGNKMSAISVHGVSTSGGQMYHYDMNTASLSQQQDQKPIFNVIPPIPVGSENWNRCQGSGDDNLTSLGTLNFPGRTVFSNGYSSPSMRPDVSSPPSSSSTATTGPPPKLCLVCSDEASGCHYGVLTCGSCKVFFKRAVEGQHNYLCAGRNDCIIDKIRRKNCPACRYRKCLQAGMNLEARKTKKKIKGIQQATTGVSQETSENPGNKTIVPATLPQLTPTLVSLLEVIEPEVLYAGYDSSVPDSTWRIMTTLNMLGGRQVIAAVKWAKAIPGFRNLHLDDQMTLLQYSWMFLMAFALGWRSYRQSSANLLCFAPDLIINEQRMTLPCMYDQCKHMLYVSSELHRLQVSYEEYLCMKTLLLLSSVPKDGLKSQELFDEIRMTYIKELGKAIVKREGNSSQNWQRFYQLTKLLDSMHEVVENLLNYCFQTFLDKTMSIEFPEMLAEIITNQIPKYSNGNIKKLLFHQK
Androgen receptor (Homo sapiens), sequence (P10275 whole entry, looked up): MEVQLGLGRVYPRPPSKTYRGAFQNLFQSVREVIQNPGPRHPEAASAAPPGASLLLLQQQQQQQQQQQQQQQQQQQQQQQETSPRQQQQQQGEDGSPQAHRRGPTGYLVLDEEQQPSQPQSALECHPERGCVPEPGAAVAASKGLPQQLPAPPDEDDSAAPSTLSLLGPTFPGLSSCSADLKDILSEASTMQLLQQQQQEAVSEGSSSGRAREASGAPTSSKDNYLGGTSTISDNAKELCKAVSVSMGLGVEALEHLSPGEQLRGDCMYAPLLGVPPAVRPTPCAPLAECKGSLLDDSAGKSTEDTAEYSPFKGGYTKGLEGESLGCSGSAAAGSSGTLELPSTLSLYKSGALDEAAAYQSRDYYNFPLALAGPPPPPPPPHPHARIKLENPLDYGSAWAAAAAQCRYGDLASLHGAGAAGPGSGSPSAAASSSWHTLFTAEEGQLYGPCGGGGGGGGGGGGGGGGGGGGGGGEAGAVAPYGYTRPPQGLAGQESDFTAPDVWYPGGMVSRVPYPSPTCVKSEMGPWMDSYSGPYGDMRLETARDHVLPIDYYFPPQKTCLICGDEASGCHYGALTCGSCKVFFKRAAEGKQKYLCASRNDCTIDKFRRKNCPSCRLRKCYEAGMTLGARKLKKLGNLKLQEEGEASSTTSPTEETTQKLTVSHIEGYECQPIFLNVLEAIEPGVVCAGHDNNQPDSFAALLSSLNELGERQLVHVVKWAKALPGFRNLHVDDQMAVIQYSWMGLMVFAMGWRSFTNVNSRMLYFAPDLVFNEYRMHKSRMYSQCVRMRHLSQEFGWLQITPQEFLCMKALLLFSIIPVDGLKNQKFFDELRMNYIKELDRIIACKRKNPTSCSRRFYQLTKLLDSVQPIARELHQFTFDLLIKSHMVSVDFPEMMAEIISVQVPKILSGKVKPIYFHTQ

Regarding `Oc1ccc(Sc2ccc(O)cc2)cc1`, the compound was called inactive in [1], in assay [3], in assay [4], in assay [5] and in [7]. Further, the Potency entry in assay [2], in [6], in assay [8], in assay [9], in [10] and in [11] was “inactive” each time. Besides, the Potency result in [12] and in assay [13] was “inactive” throughout.
For `CCCCCCCCCCCCCCCBr`, the outcome in assay [1], in assay [3], in assay [4], in assay [5] and in [7] was inactive. The Potency entry in assay [2], in [6], in [8], in assay [9], in assay [11] and in assay [14] was “inactive” each time. The Potency result in [15], in assay [16], in assay [12] and in assay [13] was “inactive” each time.
As for `O=[N+]([O-])c1cc[n+]([O-])cc1`, the compound was classed as inactive in assay [1], in [3], in assay [4], in assay [5] and in assay [7]. The Potency entry in assay [2], in assay [6], in [8], in assay [9], in assay [11] and in assay [15] was “inactive” throughout. In addition, the Potency entry in assay [16], in [17], in [13] and in [18] was “inactive” in each case. Further, the Potency in assay [14] is 15.4 µM (active).
With `Cc1cccc(OCCOc2cccc(C)c2)c1`, the compound was classed as inactive in [1], in [3], in assay [4], in assay [5] and in [7]. The Potency entry in assay [2], in assay [6], in assay [8], in assay [9], in [10] and in [11] was “inactive” in each case. Further, the Potency result in assay [14] and in assay [13] was “inactive” throughout.
As for `CCCCCCCCCCCCC(=O)O`, the result in [1], in [3], in assay [4], in assay [5] and in assay [7] was inactive. Further, the Potency result in [2], in assay [6], in assay [8], in assay [9], in [11] and in assay [14] was “inactive” in each case. For the same compound, the Potency entry in [15], in assay [16] and in [13] was “inactive” throughout.
With `CCN(CC)CCOC(=O)C1(c2ccccc2)CCCC1`, the outcome in [1], in assay [3], in [4], in [5], in assay [7] and in assay [20] was inactive. The Potency entry in assay [2], in assay [6], in [8], in assay [9], in [10] and in assay [11] was “inactive” throughout. Moreover, the Potency result in assay [12], in assay [19], in assay [17], in assay [13] and in assay [18] was “inactive” throughout. In addition, the Potency in [14] is 26.6 µM (active); in assay [16] it was 23.7 µM (active).
With `Cc1cc(NC(=O)C(=O)O)cc(C)c1Oc1ccc(O)c2c1CCC2`, the call in assay [1], in [3], in assay [4], in assay [5], in [7] and in assay [20] was inactive. The Potency entry in [2], in assay [6], in assay [8], in assay [9], in assay [10] and in assay [11] was “inactive” throughout. The Potency entry in [14], in assay [16], in assay [12], in assay [19], in assay [17] and in assay [13] was “inactive” each time. Besides, the Potency entry in assay [18] is “inactive”.
`N=C(N=C(N)N)N1CCOCC1`: in [1], the fluorescence, % of fluorescein is -0.0392% [at 18.6 µM]. Moreover, the fluorescence, % of fluorescent control was 0.0143% [at 18.6 µM] in assay [2], 0.292% [at 18.6 µM] in [4], 0.021% [at 18.6 µM] in assay [6] and 0.133% [at 18.6 µM] in [8]. Further, in assay [3], the activity change was -0.0209% [at 18.6 µM]. In addition, in [5], the fluorescence, % of Rose Bengal was 0.0286% [at 18.6 µM]. Moreover, the fluorescence, % of fluorescein control in [7] was -0.0914% [at 18.6 µM]. Besides, the Potency entry in assay [9], in assay [10], in [11], in assay [14], in assay [16] and in [12] was “inactive” in each case. Further, the Potency entry in assay [13] is “inactive”.
